Measured values published in PubChem BioAssay AID540317 (National Center for Advancing Translational Sciences (NCATS), 2011).
The campaign covered roughly 390,000 compounds. About 2,200 (0.56%) were called active. Another 3% or so got no clear call; they are omitted. The sample holds actives, similar compounds and a random draw of the others, so the mix is not that of the screen. Calls follow the shape of the dose curve; as a rule, active = well fitted inhibition curve with a large enough effect; inconclusive = small, poorly fitted or top-dose-only effect; inactive = no such curve, though single readings can be large or run the other way.

Molecular target: Chromobox protein homolog 1 (Homo sapiens) (UniProt P83916)
Test: HTS for Inhibitors of HP1-beta Chromodomain Interactions with Methylated Histone Tails; also: nearly all actives have a fitted effect of over 70% in size
Conditions: AlphaScreen HP1-beta / biotin-H3K9me3 peptide binding; series mostly up to 114 µM; activity change, negative = inhibition: at the top concentration
Text: As our understanding of epigenetics expands, it is becoming clear that players in this field are potential targets for drug development. This area of epigenetic therapy has established applications for the treatment of cancer and neurological diseases. We have been involved in this field for a number of years and have performed high-throughput screens to identify the first small molecule inhibitors of protein methyltransferases. These methyltransferases target multiple substrates, and thus regulate many arms of an epigenetic pathway. The methylation of different substrates often generates docking sites for effector proteins that harbor binding domains (chromo, tudor, PHD, MBT and ANK repeats). It has been proposed that the binding sites generated for different proteins by these post-translational modifcations mediate downstream effects on chromatin. Consistent with this theory, di- and tri-methylation of histone H3K9 facilitates the binding of heterochromatin protein HP1. The HP1 protein harbors a chromodomain that is responsible for the methyl-dependent interaction between HP1 and lysine 9 of histone H3. HP1 was first described in flies as a heterochromatin associated protein that can regulate gene silencing. It harbors a chromodomain that binds H3K9me3. In addition, it harbors a chromoshadow domain that interacts with a large number of proteins that are involved in heterochromatin formation and gene repression. There are three highly related HP1 isoforms. All three variants are associated with pericentric heterochromatin and it is not clear whether they have specific or redundant functions. MPP8 is also involved in the repression of gene in euchromatic regions (unpublished data) and like HP1 its chromodomain binds H3K9me3. MPP8 harbors an ankyrin repeat region that is likely involved in binding and recruiting interacting proteins with transcriptional repressive function, much like the chromoshadow domain of HP1 does. We hypothesize that by inhibiting specific protein-protein interactions we will be able to develop compounds that block a single arm of an epigenetic pathway. The specificity attained by blocking a single protein-protein interaction will be far greater than that attained by blocking the enzyme that regulates one of many interactions. Low-affinity protein-protein interactions (Kd in the single- to double-digit micromolar range) such as those discussed here have been very difficult to assay by traditional techniques such as fluorescence polarization or fluorescence resonance energy transfer. We have developed a sensitive chemiluminescence-based assay (Quinn, et al. 2009), which serves as the starting point for this project. The following is a validation assay to identify lead compounds that can block methyl-dependent protein-protein interactions (specifically HP1-beta), which can be used as probes to analyze these methyl-driven interactions and perhaps even developed into targeted epigenetic therapies. NIH Chemical Genomics Center [NCGC] NIH Molecular Libraries Probe Centers Network [MLPCN] MLPCN Grant: DA031087 Assay Submitter (PI): Mark Bedford, University of Texas, Medical Anderson Cancer Center, TX
To each well, 2 uL of HP1-beta protein (final 50 nM) and 1 uL biotinylated histone peptide trimethylated at Lys9 [b-H3(1-18)K9me3] (final 50 nM) was added in 1x PBS buffer, pH 7.4, containing 0.01% Tween-20 using a nanoliter dispenser. Formation of a protein-peptide complex proceeded at room temperature for 30 min. A Kalypsys pin-tool was employed to transfer 23 nL of library compound solution in DMSO to each well. Aurintricarboxylic acid (ATA) was used as an intraplate control with a 12-point titration in duplicate. Following a 30 min incubation of the protein-peptide complex with compounds at room temperature, a mixture of 40 ug/mL each streptavidin-coated donor and nickel chelate acceptor AlphaScreen beads (final 10 ug/mL) was added in a 1 uL dispense for a final volume of 4 uL. […]
Potency is read from the fitted curve at half-maximal effect.

Chain of Chromobox protein homolog 1 (Homo sapiens) (P83916 whole entry, looked up): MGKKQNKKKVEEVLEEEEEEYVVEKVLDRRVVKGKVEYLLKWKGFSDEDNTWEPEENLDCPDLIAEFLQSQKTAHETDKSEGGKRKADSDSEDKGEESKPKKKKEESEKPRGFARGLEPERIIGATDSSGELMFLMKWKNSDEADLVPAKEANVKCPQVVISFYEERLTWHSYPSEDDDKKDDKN

| SMILES | activity change, negative = inhibition | Potency |
| --- | --- | --- |
| CCOC(=O)c1ccccc1NC(=O)c1sc2nc(-c3ccc(F)cc3)cn2c1C | 13.2% [at 57 µM] (inactive) | – |
| O=C(NCC1CC1)C1(C(F)(F)F)C/C(=C\CCO)CCCO1 (stereo unspecified) | -2.38% (inactive) | – |
| CCc1cnc2c(c1SCC(=O)N1CCC(C)CC1)c(=O)n(C)c(=O)n2C | 1.69% (inactive) | – |
| CCC(C)N1C(=O)S/C(=C/c2ccc(Sc3nc4ccccc4[nH]3)o2)C1=O (stereo unspecified) | 16.7% (inactive) | – |
| COc1ccc(Cl)cc1NC(=O)CCC(=O)c1ccc(C)cc1 | 32.3% (inactive) | – |
| Cc1csc(Nc2ccc(Cl)cc2)[n+]1-c1ccc(Cl)cc1 | – | 17.8 µM (active) |
| O=C(CC1C(=O)N(c2ccccc2)C(=O)N1CCc1cccs1)Nc1ccc(F)cc1 (stereo unspecified) | 17.3% (inactive) | – |
| O=C(CC1SC(N2CCOCC2)=NC1=O)Nc1ccccc1F (stereo unspecified) | 59.6% (inactive) | – |
| Clc1cccc(-n2ncc3c(NCCc4ccccc4)ncnc32)c1 | 97.1% (inactive) | – |
| CCN1/C(=C\c2ccc3ccccc3[n+]2CC)Sc2cc(C)ccc21 | -18.2% (inactive) | – |
| O=c1cc(-c2ccccc2)n2c(SCc3ccccc3)nnc2[nH]1 | 41.7% (inactive) | – |
| C[n+]1ccccc1C1CCCC/C1=N\Nc1ccc([N+](=O)[O-])cc1[N+](=O)[O-] (stereo unspecified) | 21.4% (inactive) | – |
| O=[N+]([O-])c1ccc(N2CCN(c3ccc(O)cc3)CC2)c(Cl)c1 | – | 50.1 µM (active) |
| CCN1CCN(c2cc(C)c3cc(NC(=O)c4cc(Cl)ccc4OC)ccc3n2)CC1 | 10.9% (inactive) | – |
| Cc1ccc(C)c(Cn2c(CCCNC(=O)C3CCCCC3)nc3ccccc32)c1 | 31.9% (inactive) | – |
| CCOC(=O)c1c(C)oc2nc(C)nc(Nc3ccc(CC)cc3)c12 | 31.5% (inactive) | – |
| CCOc1ccc(S(=O)(=O)N2CCN(C(=S)NCC3CCCO3)CC2)cc1 (stereo unspecified) | 28.5% (inactive) | – |
| CCOC(=O)C1Nc2ccc(C(F)(F)F)cc2C2C=CCC12 (stereo unspecified) | -23% (inactive) | – |
| Cc1ccc(S(=O)(=O)N2CCN(c3nc(-n4cnc5ccccc54)nc4ccccc34)CC2)cc1 | 5.58% (inactive) | – |
| COc1ccc(-c2noc(-c3ccc(N4CCN(c5ccccc5)CC4)c([N+](=O)[O-])c3)n2)cc1OC | 41.2% (inactive) | – |
| CN(C)c1ccc(Nc2c3c4c(cccc4n(C)c2=O)C(=O)c2ccccc2-3)cc1 | – | 4.47 µM (active) |

| SMILES | activity change, negative = inhibition | Potency |
| --- | --- | --- |
| O=C(CSc1nc2ccccc2nc1Cc1ccccc1)N1CCCCC1 | 41% [at 57 µM] (inactive) | – |
| CCC(=O)N1CCc2cc(S(=O)(=O)NC(C(=O)Nc3ccc(C(C)=O)cc3)C(C)C)ccc21 (stereo unspecified) | 22.5% (inactive) | – |
| O=C(CN1CCCCCC1)Nc1ccc(Br)cc1[N+](=O)[O-] | – | 50.1 µM (active) |
| Cc1nn(C)cc1/C=C1\CCC/C(=C\c2cn(C)nc2C)C1=O | 12.7% (inactive) | – |
| OCCN1CCOCCOCCN(CCO)CCN(CCO)CC1 | 48.4% (inactive) | – |
| COc1ccccc1CNC(=O)C(=O)NCC(c1ccco1)S(=O)(=O)c1ccc(F)cc1 (stereo unspecified) | 27.2% (inactive) | – |
| Cc1cc(C)cc(C(=O)N2CCN=C2SCc2ccc([N+](=O)[O-])cc2)c1 | -0.188% (inactive) | – |
| O=C(NC1CC(=O)N(c2ccc(F)cc2)C1)C1CCCCC1 (stereo unspecified) | -6.51% (inactive) | – |
| COc1ccc(NC(=S)NCC2CCN(c3ccc(OC)cc3)C2)cc1 (stereo unspecified) | – | 25.1 µM (active) |
| COc1cc(Cl)cc(C2NC(=O)NC(C)=C2C(=O)NCc2ccccc2)c1O (stereo unspecified) | 10.7% (inactive) | – |
| COc1ccc(C(=O)Nc2nonc2-c2ccc(OC)c(OC)c2)cc1Cl | 29.6% (inactive) | – |
| CCOc1ccc(NC(=O)c2ncoc2-c2ccco2)cc1 | -8% (inactive) | – |
| CCN(C(=O)CSc1nnc(C)n2c1cc1occc12)c1ccccc1 | 21.5% (inactive) | – |
| CCS(=O)(=O)c1cc([N+](=O)[O-])c(Sc2ccccc2N)s1 | – | 39.8 µM (active) |
| Cc1ccc(F)cc1S(=O)(=O)N1CCC(c2nc3ccccc3s2)CC1 | 67.3% (inactive) | – |
| CCOc1ccc(NC(=O)c2cc(S(=O)(=O)N3CCCC3)c[nH]2)cc1 | 13% (inactive) | – |
| O=C(CN1CCC(NC(=O)C2CC2)CC1)Nc1ccccc1[N+](=O)[O-] | 13.5% (inactive) | – |
| Cc1cccc(C)c1-n1ncc(C(=O)NCCCN2CCCCC2)c1C1CCN(C(=O)OC(C)(C)C)CC1 | 45.8% (inactive) | – |
| COC(=O)CCc1ccccc1S(=O)(=O)N(CCC(=O)OC)Cc1ccccc1 | -5.53% (inactive) | – |
| CCOc1ccc(Nc2nc3c(S(=O)(=O)c4cccc(Cl)c4)nnn3c3ccsc23)cc1 | 7.83% (inactive) | – |
| Cc1ccc(Cl)cc1NC(=O)CCS(=O)(=O)c1ccc(Br)s1 | -9.23% (inactive) | – |

| SMILES | activity change, negative = inhibition | Potency |
| --- | --- | --- |
| Cc1ccccc1CSc1nc(-c2ccccc2)nc2c1Cc1c(CO)cnc(C)c1O2 | 58.3% (inactive) | – |
| CCOc1ccc(CC(=O)NCCc2csc3nc(-c4ccccc4F)nn23)cc1 | 13.6% [at 57 µM] (inactive) | – |
| O=C(O)c1ccc2c(c1)N(Cc1ccc(F)cc1)C(=O)c1ccccc1S2=O (stereo unspecified) | 28.1% (inactive) | – |
| CN(C)c1ccc(CSc2ccccc2)cc1 | – | 39.8 µM (active) |
| O=C1C(Cl)=C(Oc2ccccc2)C(=O)c2ccccc21 | – | 2 µM (active) |
| Cc1ccc(CNC(=O)CSc2c(C)cnc3c2c(=O)n(C)c(=O)n3C)cc1 | 31.3% (inactive) | – |
| NS(=O)(=O)c1ccc(NC(=O)CSc2nnc3c(n2)[nH]c2ccccc23)cc1 | 58.7% (inactive) | – |
| Cc1ccc(Cl)cc1NC(=O)CN1CCN(S(=O)(=O)N2CCOCC2)CC1 | -17.4% (inactive) | – |
| COCCNC(=O)Nc1ccc2nc(-c3ccco3)c(-c3ccco3)nc2c1 | – | 8.91 µM (active) |
| O=C(OC12CC3CC(CC(C3)C1)C2)c1ccc(NCc2cc(O)ccc2O)cc1 | – | 70.8 µM (active) |
| COc1ccc(Cl)cc1NC(=O)CCS(=O)(=O)c1ccc(Br)cc1 | – | 12.6 µM (active) |
| COc1ccc2c(c1)CCc1c(C(=O)Nc3cc(C)ccc3O)noc1-2 | 27.4% (inactive) | – |
| Cc1ccc(Nc2nc3ccccc3nc2-n2nc(C)cc2C)c(Cl)c1 | 155% (inactive) | – |
| CC1CCc2noc(NC(=O)c3ccc([N+](=O)[O-])cc3)c2C1 (stereo unspecified) | 61.7% (inactive) | – |
| O=C(NC(=S)Nc1ncccn1)c1ccccc1Br | 35.2% (inactive) | – |
| CC(C)OP(=O)(OC(C)C)C(Nc1ccccc1)c1cccc([N+](=O)[O-])c1 (stereo unspecified) | 15% (inactive) | – |
| O=C(COc1ccccc1[N+](=O)[O-])NC1CC1 | 39.7% (inactive) | – |
| Cc1ccc(C)c(N2CCN(c3ccc4cc(S(=O)(=O)N5CCC(C)CC5)ccc4n3)CC2)c1 | 46.2% (inactive) | – |
| COc1ccc(Cl)cc1NC(=O)CN(C)Cc1ccc(OC)c(OC)c1 | – | 39.8 µM (active) |
